Data taken from the supplement of paper PMC8285479.
± gives the standard deviation of the averaged measurements. In all, about 1,900 compounds were measured (“normalised cell viability (NPI; 0 = phenylarsine oxide control, 1 = DMSO control)”: median about 1, lowest 2% from about 0.039 on). The full list was thinned out, with the lowest values kept by preference.

System: NCI-H1944
Test: normalised cell viability (NPI; 0 = phenylarsine oxide control, 1 = DMSO control) (fraction of DMSO control); NCI-H1944 is a non-small cell lung cancer line; higher = more viable cells (less compound toxicity)
Settings: 6 days
[1] = glucocorticoid arm: hydrocortisone 2.75 uM co-treatment, compound 1 µM
[2] = glucocorticoid arm: hydrocortisone 2.75 uM co-treatment, compound 5 µM
[3] = glucocorticoid arm: hydrocortisone 2.75 uM pre-treated 2 days and continued, compound 1 µM
[4] = glucocorticoid arm: hydrocortisone 2.75 uM pre-treated 2 days and continued, compound 5 µM
[5] = glucocorticoid arm: vehicle, compound 1 µM
[6] = glucocorticoid arm: vehicle, compound 5 µM
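Also: CTB read-out in 384-well plates, triplicate wells, NPI normalised per plate against 1 µM phenylarsine oxide (0) and 0.1% DMSO (1) controls.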

S=C(S)OC1CC2CC1C1CCCC21 [D-609 potassium]
normalised cell viability [1]: 1.02 ± 0.01
normalised cell viability [2]: 1.03 ± 0.017
normalised cell viability [3]: 1.04 ± 0.02
normalised cell viability [4]: 1.04 ± 0.01
normalised cell viability [5]: 1.03 ± 0.011
normalised cell viability [6]: 1.03

Cn1c(=O)c2nc[nH]c2n(C)c1=O [Theophylline]
normalised cell viability [1]: 1.001 ± 0.0085
normalised cell viability [2]: 1.01 ± 0.01
normalised cell viability [3]: 1.02 ± 0.021
normalised cell viability [4]: 0.9943 ± 0.0049
normalised cell viability [5]: 0.99 ± 0.0087
normalised cell viability [6]: 0.9907 ± 0.0038

O=C1OC(=O)[C@H]2[C@@H]1[C@@H]1CC[C@H]2O1 [Norcantharidin]
normalised cell viability [1]: 1.007 ± 0.0058
normalised cell viability [2]: 1.03 ± 0.02
normalised cell viability [3]: 1.02 ± 0.011
normalised cell viability [4]: 0.924 ± 0.23
normalised cell viability [5]: 0.9903 ± 0.0011
normalised cell viability [6]: 1 ± 0.022

O=C(OCCN1CCOCC1)C1(c2ccccc2)CCCCC1
normalised cell viability [1]: 1.01 ± 0.011
normalised cell viability [2]: 1.03 ± 0.088
normalised cell viability [3]: 1.02 ± 0.015
normalised cell viability [4]: 0.891 ± 0.21
normalised cell viability [5]: 1.017 ± 0.0058
normalised cell viability [6]: 1.03 ± 0.011

Cc1ccc(-n2nc(C(C)(C)C)cc2NC(=O)Nc2ccc(OCCN3CCOCC3)c3ccccc23)cc1 [BIRB 796 (Doramapimod)]
normalised cell viability [1]: 0.806 ± 0.012
normalised cell viability [2]: 0.826 ± 0.03
normalised cell viability [3]: 0.775 ± 0.019
normalised cell viability [4]: 0.816 ± 0.034
normalised cell viability [5]: 0.995 ± 0.005
normalised cell viability [6]: 1.017 ± 0.0058

O=C(Cc1ccc(-c2ccc(OCCN3CCOCC3)cc2)cn1)NCc1ccccc1
normalised cell viability [1]: 0.235 ± 0.021
normalised cell viability [2]: 0.258 ± 0.015
normalised cell viability [3]: 0.464 ± 0.041
normalised cell viability [4]: 0.518 ± 0.077
normalised cell viability [5]: 0.0379 ± 0.0028
normalised cell viability [6]: 0.0359 ± 0.0039

CCS(=O)(=O)Nc1ccc2[nH]c(O)c(C(=Nc3ccc(CN4CCCCC4)cc3)c3ccccc3)c2c1 [Hesperadin]
normalised cell viability [1]: 0.435 ± 0.035
normalised cell viability [2]: 0.396 ± 0.068
normalised cell viability [3]: 0.419 ± 0.087
normalised cell viability [4]: 0.51 ± 0.08
normalised cell viability [5]: 0.371 ± 0.08
normalised cell viability [6]: 0.218 ± 0.035

CC(C)C[C@H](NC(=O)[C@H](CCc1ccccc1)NC(=O)CN1CCOCC1)C(=O)N[C@@H](Cc1ccccc1)C(=O)N[C@@H](CC(C)C)C(=O)[C@@]1(C)CO1 [Carfilzomib (PR-171)]
normalised cell viability [1]: 0.0181 ± 0.0047
normalised cell viability [2]: 0.000755 ± 0.00097
normalised cell viability [3]: 0.777 ± 0.051
normalised cell viability [4]: 0.12 ± 0.025
normalised cell viability [5]: 0.0054 ± 0.0013
normalised cell viability [6]: -0.000926 ± 0.0006

CC(C)C[C@H](NC(=O)[C@H](CCc1ccccc1)NC(=O)CN1CCOCC1)C(=O)N[C@@H](Cc1ccccc1)C(=O)N[C@@H](CC(C)C)C(=O)[C@@]1(C)CO1 [Carfilzomib]
normalised cell viability [1]: 0.0119 ± 0.0019
normalised cell viability [2]: 0.198 ± 0.017
normalised cell viability [3]: 0.652 ± 0.035
normalised cell viability [4]: 0.986 ± 0.013
normalised cell viability [5]: 0.00203 ± 0.0017
normalised cell viability [6]: 0.0026 ± 0.00057

CCCCCCCCCC(=O)NC(CN1CCOCC1)[C@H](O)c1ccccc1 (mixture of isomers)
normalised cell viability [1]: 1.01
normalised cell viability [2]: 0.9997 ± 0.0096
normalised cell viability [3]: 1.02 ± 0.026
normalised cell viability [4]: 1.01 ± 0.024
normalised cell viability [5]: 1.01
normalised cell viability [6]: 0.997 ± 0.014

CNC(=N)NCCC[C@H](N)C(=O)O [NG-Monomethyl-L-arginine acetate]
normalised cell viability [1]: 1.001 ± 0.009
normalised cell viability [2]: 0.985 ± 0.022
normalised cell viability [3]: 1.001 ± 0.0081
normalised cell viability [4]: 0.879 ± 0.24
normalised cell viability [5]: 0.9883 ± 0.0097
normalised cell viability [6]: 0.991 ± 0.0079

S=C=Nc1cccc(NC(=S)NCCCCNC(=S)Nc2cccc(N=C=S)c2)c1
normalised cell viability [1]: 1.04 ± 0.04
normalised cell viability [2]: 1.05 ± 0.015
normalised cell viability [3]: 1.02 ± 0.033
normalised cell viability [4]: 1.04 ± 0.032
normalised cell viability [5]: 1.017 ± 0.0058
normalised cell viability [6]: 1.003 ± 0.0058

CCc1cccc(N(C)C(=N)Nc2cccc3ccccc23)c1
normalised cell viability [1]: 0.999 ± 0.027
normalised cell viability [2]: 0.918 ± 0.012
normalised cell viability [3]: 1.006 ± 0.0069
normalised cell viability [4]: 0.967 ± 0.013
normalised cell viability [5]: 1.003 ± 0.0064
normalised cell viability [6]: 1.01 ± 0.01

COc1ccc2c(c1)c(CC(=O)O)c(C)n2Cc1ccc(F)cc1 [1-(4-Fluorobenzyl)-5-methoxy-2-methylindole-3-acetic acid]
normalised cell viability [1]: 0.987 ± 0.014
normalised cell viability [2]: 0.977 ± 0.017
normalised cell viability [3]: 0.983 ± 0.028
normalised cell viability [4]: 0.982 ± 0.013
normalised cell viability [5]: 0.9717 ± 0.0076
normalised cell viability [6]: 0.974 ± 0.0027

COC(=O)Nc1ccc(-c2nc(N3CCOCC3)c3cnn(C4CCN(C(=O)OC)CC4)c3n2)cc1
normalised cell viability [1]: 0.505 ± 0.038
normalised cell viability [2]: 0.753 ± 0.013
normalised cell viability [3]: 0.563 ± 0.029
normalised cell viability [4]: 0.769 ± 0.067
normalised cell viability [5]: 0.476 ± 0.02
normalised cell viability [6]: 0.924 ± 0.015

CCn1nnc2c(N3CCOCC3)nc(-c3ccc(NC(=O)Nc4ccc(C(=O)N5CCN(C)CC5)cc4)cc3)nc21
normalised cell viability [1]: 0.201 ± 0.0067
normalised cell viability [2]: 0.375 ± 0.015
normalised cell viability [3]: 0.287 ± 0.01
normalised cell viability [4]: 0.543 ± 0.024
normalised cell viability [5]: 0.077 ± 0.01
normalised cell viability [6]: 0.22 ± 0.016

CN(C)C1CCN(C(=O)c2ccc(NC(=O)Nc3ccc(-c4nc(N5CCOCC5)nc(N5CCOCC5)n4)cc3)cc2)CC1
normalised cell viability [1]: 0.231 ± 0.011
normalised cell viability [2]: 0.105 ± 0.0056
normalised cell viability [3]: 0.311 ± 0.026
normalised cell viability [4]: 0.147 ± 0.012
normalised cell viability [5]: 0.0929 ± 0.0075
normalised cell viability [6]: 0.0212 ± 0.0032
